ALOX12 inhib = inhibitors of human 12-lipoxygenase (ALOX12); P18054; purified 12-hLO, xylenol orange hydroperoxide absorbance; Potency, µM (series often up to 57.1 µM), without a hit: at the top dose activity change, negative = inhibition, usual class: inhibitors; 0.12% of 150,000 active; AID 1452; also: potency is read from the fitted curve at half-maximal effect; nearly all actives have a fitted effect of over 55% in size
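Hydroperoxide output read as Fe(III)-xylenol orange absorbance, 573-to-405 nm ratio, after 30 min reaction with 40 uM arachidonic acid. Enzyme: 150 nM purified human 12hLO, 15 min compound preincubation; 25 mM Hepes pH 7.0, room temperature.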
HPGD inh = inhibitors of human 15-hydroxyprostaglandin dehydrogenase (HPGD); purified HPGD, NADH fluorescence kinetic, PGE2 substrate; Potency, µM, inactives show at the top dose activity change, negative = inhibition, actives largely listed as inhibitors; 4.3% of 150,000 active; AID 894; active = well fitted inhibition curve with a large enough effect, not every such curve was filed as active; inconclusive = small, poorly fitted or top-dose-only effect, or another doubt; inactive = no such curve, though single readings can be large or run the other way; also: potency is read from the fitted curve at half-maximal effect
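20 nM HPGD preincubated 15 min at room temperature with compound in 50 mM Tris-HCl pH 8, 0.01% Tween 20. Started with 1 mM NAD+ and 30 uM prostaglandin E2; NADH fluorescence (360/450 nm) read 5 times over 30-s intervals, last minus first.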
IMPase Li cell = cell-permeable IMPase inhibitors with lithium potentiation; CHO-M1 cells, IP1 TR-FRET (IP-One), carbachol + lithium; Potency, µM (titrated, usually from 59.4 µM), without a hit: at the highest dose activity, negative = IMPase inhibition, usual class: inhibitors; 0.35% of 210,000 active; AID 1457;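 also: IP1 builds up when IMPase is blocked and the TR-FRET signal falls; potency is read from the fitted curve at half-maximal effect; plate controls were basal vehicle for no effect and high inhibitor control for full effect; nearly all actives have a fitted effect of over 50% in size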
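Lithium-sensitised IP1 accumulation assay; M1-expressing CHO cells treated 30 min at 37C with compound. Competitive antibody detection by time-resolved FRET followed a 10 min room-temperature lysis step.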
IMPase cell inh = membrane-permeable compound that blocks inositol monophosphatase; P97697; CHO-M1 cells, IP1 accumulation, HTRF TR-FRET ratio; inhibition (IP1 accumulation), % at 46.1 µM; 120,000 tested, under 10 active; active = well fitted curve in the direction sought with a large enough effect in the signal ratio, not every such curve was filed as active; inconclusive = small, poorly fitted or top-dose-only effect, or a change in a side signal; inactive = no such curve, though single readings can be large or run the other way; the % refers to the signal ratio;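 also: cells stimulated with carbachol in lithium chloride buffer; plate controls were DMSO basal wells for no effect and reference inhibitor wells for full effect; higher means more IMPase inhibition seen as more IP1 and lower FRET ratio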
Target sequence (P97697 whole entry, looked up): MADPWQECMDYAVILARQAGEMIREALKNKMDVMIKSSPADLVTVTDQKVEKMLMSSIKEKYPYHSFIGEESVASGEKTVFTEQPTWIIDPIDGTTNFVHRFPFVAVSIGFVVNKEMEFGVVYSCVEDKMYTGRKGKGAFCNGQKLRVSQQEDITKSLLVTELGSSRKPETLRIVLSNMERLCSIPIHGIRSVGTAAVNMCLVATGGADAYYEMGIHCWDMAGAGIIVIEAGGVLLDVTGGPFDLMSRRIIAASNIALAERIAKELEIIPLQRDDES
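Measured: the HTRF emission ratio (665/620 nm) plus the 620 nm donor channel, each fitted to the Hill equation to give AC50. Cells were CHO-M1 given compounds up to 46 uM and a 30 min carbachol stimulation at 37C.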
PNC assembly inh = perinucleolar compartment assembly inhibition. 3.1% of 140,000 active. activity change (PNC), negative = inhibition, % at 10 µM. AID 2417. PC3M PTB-GFP, PNC prevalence imaging, 16 h; hits give low values;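 active = readout at or below -70, meaning at least 70% loss of cells showing the perinucleolar compartment, a nuclear body marking cancer cells; inconclusive = readout between -30 and a set limit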;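 also: plate controls were DMSO wells for no effect and camptothecin positive control wells for full effect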
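Read-out is percentage of cells bearing a perinucleolar compartment, from automated 20x imaging of fixed, Hoechst-stained PC3M PTB-GFP cells. Cells were seeded 4 h, then exposed 16 h to compound (23 nl of library stock) in duplicate plates.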
ALDH1A1 inh = blocks purified human ALDH1A1 activity. AID 1030. Purified ALDH1A1, NADH fluorescence, propionaldehyde substrate. Potency, µM (titrated, usually from 75.3 µM), inactives show at the top dose activity, negative = inhibition, usual class: inhibitors. P00352. 7.3% of 220,000 active; active = well fitted inhibition curve with a large enough effect, not every such curve was filed as active; inconclusive = small, poorly fitted or top-dose-only effect, or another doubt; inactive = no such curve, though single readings can be large or run the other way;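 also: potency is read from the fitted curve at half-maximal effect; plate controls were no enzyme wells and a reference inhibitor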
Target sequence (P00352 whole entry, looked up): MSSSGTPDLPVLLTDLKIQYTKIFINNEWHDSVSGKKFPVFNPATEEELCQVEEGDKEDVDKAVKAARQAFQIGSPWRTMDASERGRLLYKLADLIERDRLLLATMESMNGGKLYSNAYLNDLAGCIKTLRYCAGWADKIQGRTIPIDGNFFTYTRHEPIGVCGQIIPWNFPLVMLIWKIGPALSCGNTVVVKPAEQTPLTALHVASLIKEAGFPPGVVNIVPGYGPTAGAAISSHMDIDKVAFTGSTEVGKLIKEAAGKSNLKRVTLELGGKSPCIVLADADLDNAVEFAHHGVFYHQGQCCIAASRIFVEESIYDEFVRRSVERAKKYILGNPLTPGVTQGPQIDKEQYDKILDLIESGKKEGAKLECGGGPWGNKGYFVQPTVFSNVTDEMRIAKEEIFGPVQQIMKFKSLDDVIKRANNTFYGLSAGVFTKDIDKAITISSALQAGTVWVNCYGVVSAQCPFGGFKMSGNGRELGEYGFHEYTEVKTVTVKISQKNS
* = called active by the depositor; u = inconclusive; x = no result given; [ ] = another dose, or the depositor's remark. Shown are actives, neighbours in structure and some others; about 11% of the full set was active somewhere. Unless noted, calls follow the shape of the dose curve; as a rule, active = well fitted curve in the direction sought with a large enough effect; inconclusive = small, poorly fitted or top-dose-only effect, or another doubt; inactive = no such curve, though single readings can be large; an effect the other way counts as inactive or inconclusive. Unless noted, % is scaled to controls: 0 for no effect and ±100 for the full control effect.

SMILES	ALOX12 inhib	HPGD inh	IMPase Li cell	IMPase cell inh	PNC assembly inh	ALDH1A1 inh
CC(C)C1O/C(=N/C(=O)Nc2ccc(Cl)c(Cl)c2)NC1=O (configuration not stated)	-21.0%	20µM*	23.4%[38.3 µM]	-1.3	-15.8	u
Cc1ccc(CC2CC(=O)N(c3ccc(C)cc3)C2=O)cc1 (configuration not stated)	x	x	13.6%	x	x	-10.7%
Cc1ccc2c(c1)c(N=NC(N)=S)c(O)n2Cc1ccccc1	-1.4%	-6.3%	-0.1%	x	20.2	0.631µM*
O=C(O)COc1ccc2c(-c3ccccc3)cc(=O)oc2c1	5.5%	17.8µM*	18.2%[38.3 µM]	5.9	u	u
O=C(Oc1c(Br)cc(C(=S)N2CCOCC2)cc1Br)c1ccc(Cl)cc1	-26.3%	15.8µM*	10.0%[38.3 µM]	-0.7	36.3	6.31µM*
CC(=O)OCC(=O)[C@]1(O)C(OC(C)=O)CC2C3CCC4=CC(=O)C=C[C@@]4(C)[C@]3(F)C(O)C[C@]21C (some centres not stated)	-0.4%	-3.7%	-0.1%	x	x	6.9%
CCN(CC)S(=O)(=O)c1ccc(NC2c3ccccc3C(=O)N2CCN2CCOCC2)cc1 (configuration not stated)	-4.9%	-10.6%	37.2%[38.3 µM]	2.8	-12.4	0.199µM*
CC(=O)NS(=O)(=O)c1ccc(NC(=O)c2cc(-c3ccc(C)c(C)c3)nc3ccccc23)cc1	-6.0%	-23.2%	-1.8%[38.3 µM]	6.6	-96.3*	-7.8%
O=C(c1ccco1)N1CCN(C(c2cccs2)c2nnnn2C2CCCC2)CC1 (configuration not stated)	-3.6%	0.8%	9.1%	4.7	5.2	u
C=C(CO)C1Cc2c(ccc3c2OC2COc4cc(OC)c(OC)cc4C2C3=O)O1 (configuration not stated)	1.8%	-8.6%	23.3%	13.6	x	22.4µM*
CC1=C(C(=O)OCc2ccccc2)C(c2ccsc2)C(C#N)=C(N)O1 (configuration not stated)	-5.6%	-28.7%	1.8%	-12.4	u	u
COc1ccc(Cl)cc1NC(=O)Cn1c(NCCO)nc2ccccc21	x	x	4.0%	x	x	-3.1%
O=C(CSc1nnc(SCc2cccc3ccccc23)s1)c1ccc2c(c1)OCO2	-3.1%	u	4.1%[38.3 µM]	-5.7	7.2	0.398µM*
COc1cc(-c2nn3c(-c4ccco4)nnc3s2)cc(OC)c1OC	-2.6%	-14.8%	-6.3%[38.3 µM]	-3.7	-28.8	11.2%
COc1ccc(-c2cc(C(=O)OCC(=O)c3ccc(C)cc3)c3cccc(Cl)c3n2)cc1	x	x	x	-5.5	x	x
COc1ccc(C(=O)Nc2ccccc2)cc1[N+](=O)[O-]	4.3%	-6.7%	7.8%	x	x	20µM*
O=c1[nH]c2cc3c(cc2cc1CN(Cc1ccc2c(c1)OCO2)Cc1nnnn1CC1CCCO1)OCO3 (configuration not stated)	0.7%	u	-1.0%[38.3 µM]	-7.3	20.0	u
CCOC(=O)c1ccc(-n2c(C)nc3c(cnn3-c3ccccc3Cl)c2=O)cc1	-5.8%	-2.7%	5.5%[38.3 µM]	2.0	-113.4*	u
COc1ccc(Nc2nnc(-c3ccc(C)c(S(=O)(=O)NCc4nc5ccccc5[nH]4)c3)c3ccccc23)cc1	x	x	x	2.5	x	x
Cc1cc(Oc2ccc(OCC(N)=O)nn2)nc(Cl)n1	x	x	-7.1%	x	x	1.9%
O=C1Nc2ccc(NS(=O)(=O)c3cccs3)c3cccc1c23	3.0%	-15.8%	10.7%[38.3 µM]	2.9	-25.3	15.8µM*
O=C(Nc1ccc(OCC(=O)N2CCC(Cc3ccccc3)CC2)cc1)c1ccco1	-0.3%	-17.0%	46.1%[38.3 µM]	4.0	u	10µM*
COc1cc(=O)n2c(n1)SCCC2	3.4%	-5.3%	-3.8%[38.3 µM]	4.9	60.4	-0.3%
CCNc1ncc2nc(-c3cccc(C#N)c3)c(=O)n(CCC#N)c2n1	-0.2%	-5.8%	-4.3%	x	x	u
COc1ccccc1N(O)C1CC(=O)N(c2ccc(F)cc2)C1=O (configuration not stated)	-22.6%	22.4µM*	-7.5%	-1.3	32.4	1.26µM*
SMILES	ALOX12 inhib	HPGD inh	IMPase Li cell	IMPase cell inh	PNC assembly inh	ALDH1A1 inh
CC(=O)N1CCC2(CCCN(c3ccc(-c4ccccc4)cc3)C2)CC1	-27.1%	u	13.8%	x	x	u
COc1cccc(C2=NNC(=NCc3ccccc3)SC2)c1	x	x	6.8%	x	x	u
CCN(C(=O)CSc1nc2nc(C)cc(C)n2n1)c1ccccc1	-4.9%	14.1µM*	27.6%[38.3 µM]	-1.5	19.4	u
O=C(O)CC(CC(=O)Nc1nncs1)c1ccccc1 (configuration not stated)	-0.8%	-9.8%	23.7%[38.3 µM]	-8.3	20.4	1.5%
Cc1ccc(Cn2c(N3CCCCCC3)nc3c2c(=O)[nH]c(=O)n3C)cc1	-7.7%	-15.1%	22.5%[38.3 µM]	5.0	12.9	1.58µM*
CC(C)C1S/C(=N/N=C/c2cccs2)NC1=O (configuration not stated)	5.2%	25.1µM*	2.5%[38.3 µM]	4.7	u	u
Cc1nc2cnc(OCc3ccccc3)nc2n(Cc2ccc(F)cc2)c1=O	-7.3%	-25.6%	29.0%	x	x	u
Cn1cccc1C(=O)N1CCC[C@@]2(CCN(Cc3ccccc3)C2)C1	2.3%	-8.5%	15.5%	x	x	-8.8%
COc1ccc(CNc2ncncc2-c2ccccc2Cl)c(OC)c1	-0.6%	-13.0%	13.1%	x	x	u
CC1=C(C(=O)Nc2ccccn2)C(c2ccc(Cl)cc2)NC(=S)N1 (configuration not stated)	x	x	-4.4%	x	x	3.55µM*
COc1ccc(C2=CC3=C(Br)C(=O)C(C)(OC(=O)CCc4ccccc4)C(=O)C3=CO2)cc1 (configuration not stated)	0.6%	-8.2%	13.2%	x	x	3.0%
COC(=O)c1ccc(NC(=O)c2ccccc2NS(C)(=O)=O)cc1	6.7%	-11.9%	2.3%[38.3 µM]	14.9	-104.2*	-1.9%
Cn1c(-c2ccc3c(c2)OCO3)cnc1NCc1ccccc1Cl	x	x	25.0%	x	x	u
O=C(O)C1=C(C(=O)Nc2cc(C(F)(F)F)ccc2Cl)CCCC1	x	x	-1.4%	x	x	-10.7%
CC(C)N(C(=O)CSc1nnc(NC(=O)C2CCC2)s1)C(C)C	6.6%	-11.1%	21.6%[38.3 µM]	-4.4	-102.3*	-3.3%
CCCOc1ccc(N2C(=O)CC(N(O)c3ccccc3)C2=O)cc1 (configuration not stated)	-26.5%	4.0%	-11.1%[38.3 µM]	6.0	-89.0*	u
COc1ccc(OCCNC(=O)c2cccc(Oc3ccc(C(F)(F)F)cc3[N+](=O)[O-])c2)cc1	-0.3%	-20.1%	12.1%	x	u	0.2%
O=C(NC1c2ccccc2-c2ccccc21)c1ccco1	-5.5%	-7.7%	-18.2%[38.3 µM]	u	u	-3.3%
CC(CCc1ccccc1)N1CCN(Cc2ccccc2)CC1 (configuration not stated)	-5.9%	3.6%	17.7%	x	u	-3.0%
NC(=O)[C@@H]1CCCN1	0.6%[0.00818 µM]	-6.0%	-3.0%	x	x	8.2%
O=C(O)c1ccc(N2C(=O)CC(N3CCC(c4nc5ccccc5[nH]4)CC3)C2=O)cc1 (configuration not stated)	x	x	3.7%	x	x	31.6µM*
CCc1ccc2c(c1)c1nc(C)sc1n2CC	u	28.2µM*	15.4%[38.3 µM]	11.5	55.9	31.6µM*
